Giardia kill – Small Molecules that selectively kill Giardia lamblia: qHTS; Giardia lamblia trophozoite viability; activity change, % at 7.66 µM, hits read low; 340,000 compounds, 0.15% hits; in the data active means activity change below about -80%; inconclusive means between about -30% and that limit;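 further: parasites exposed to compound for two days anaerobically before the ATP read; on the % scale 0 is the no-effect control and ±100 the full control effect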
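Luminescent ATP signal served as the viability read-out, measured 15-30 min after adding ATP detection reagent to trophozoites that had been incubated with compounds for 48 hrs at 37 deg C anaerobically at 100 cells/well.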
RORg inh – qHTS for inhibitors of ROR gamma transcriptional activity; Nuclear receptor ROR-gamma (Mus musculus), P51450; Drosophila S2 Gal4-RORgamma UAS-luciferase reporter, 20 h; Potency, µM (series often up to 53.6 µM), for inactives: at the highest dose activity change, negative = inhibition, usual class: inhibitors; 310,000 compounds, 5.4% hits; AID 2551, 2010; further: potency means the concentration at half of the fitted maximal effect; on the % scale 0 is the no-effect control and ±100 the full control effect; nearly all actives have a fitted effect of over 60% in size
Target sequence (P51450 whole entry, looked up, the tested form may be a part): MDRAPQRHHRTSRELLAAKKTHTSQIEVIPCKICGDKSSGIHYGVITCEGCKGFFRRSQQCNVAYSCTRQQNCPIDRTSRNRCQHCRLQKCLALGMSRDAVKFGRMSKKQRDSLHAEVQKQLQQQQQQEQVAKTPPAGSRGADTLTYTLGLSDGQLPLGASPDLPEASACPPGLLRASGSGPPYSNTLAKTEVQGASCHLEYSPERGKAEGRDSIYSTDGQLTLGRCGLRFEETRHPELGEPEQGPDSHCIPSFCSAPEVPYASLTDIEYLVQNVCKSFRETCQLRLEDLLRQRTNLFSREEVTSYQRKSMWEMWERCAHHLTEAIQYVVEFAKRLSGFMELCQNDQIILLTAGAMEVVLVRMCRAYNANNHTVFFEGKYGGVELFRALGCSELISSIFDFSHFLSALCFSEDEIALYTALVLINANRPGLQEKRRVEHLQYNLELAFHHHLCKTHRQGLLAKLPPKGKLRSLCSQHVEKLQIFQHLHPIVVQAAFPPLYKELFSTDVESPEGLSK
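Stable Schneider cell line, Gal4 DNA-binding domain fused to ROR gamma, UAS-luciferase. Cmpd 1 hr RT → CuSO4 700 uM final → 20 hr RT → luciferase reagent 10 min → luminescence.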
MCF10A rerep – A quantitative high throughput screen for small molecules that induce DNA re-replication in MCF 10a normal breast cells; MCF 10A DNA re-replication, Hoechst nuclear intensity, 48 h; Potency, µM (doses to about 46.1 µM), inactives show at the highest dose activity, positive = re-replication, hits mostly activators; 350,000 compounds, 2.9% hits; AID 624296, 2012; further: potency means the concentration at half of the fitted maximal effect; % of control where 0% means no effect; nearly all actives have a fitted effect of over 50% in size
Gal4-VP16 FLuc – VP16 counterscreen qHTS for inhibitors of ROR gamma transcriptional activity; Drosophila S2 Gal4-VP16 UAS-luciferase, luminescence, 20 h; Potency, µM (highest dose often 53.6 µM), inactives show top-dose activity, negative = inhibition, hits mostly inhibitors; 310,000 compounds, 3.5% hits; AID 2546, 2010;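 further: Gal4-VP16 expression switched on by copper sulfate through the metallothionein promoter; potency means the concentration at half of the fitted maximal effect; on the % scale 0 is the no-effect control and ±100 the full control effect; nearly all actives have a fitted effect of over 50% in size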
SW480 rerep – A quantitative high throughput screen for small molecules that induce DNA re-replication in SW480 colon adenocarcinoma cells; SW480 DNA re-replication, Hoechst DNA content imaging, 48 h; Potency, µM (titrated, usually from 46.1 µM), for inactives: at the top dose re-replication activation, most hits filed as activators; 340,000 compounds, 1.8% hits; AID 624297, 2012; further: potency means the concentration at half of the fitted maximal effect; % of control where 0% means no effect; nearly all actives have a fitted effect of over 55% in size
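Per well, 250 cells were exposed to pinned compound for 48 hr. Nuclear DNA was visualised with Hoechst (40 min, 37 C) and total object intensity recorded by fluorescence scanning.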
BCR signal inh – qHTS Assay to Find Inhibitors of Chronic Active B-Cell Receptor Signaling; ABC-DLBCL IkBa-CBG/CBR reporter, luminescence ratio, 4 h; Potency, µM (highest dose often 46.1 µM), for the others: at the top dose activity change, negative = inhibition, most hits filed as inhibitors; 340,000 compounds, 0.05% hits; active means well fitted inhibition curve with a large enough effect in the signal ratio, with a control signal flat, not every such curve was filed as active; inconclusive means small, poorly fitted or top-dose-only effect, or effect the other way, or a change in a side signal; the % refers to the signal ratio;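 further: potency means the concentration at half of the fitted maximal effect; plate controls were basal doxycycline-induced cells for no effect and cells given 10 µM MG132 for full effect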
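Cell line TMD8 (human ABC DLBCL), stably expressing tet-inducible CBG68-IkBa fusion and CBR; IMDM/0.5% FBS; cpd up to 46 uM; dox induction, 4 h, 37C/5% CO2; dual luminescence; green/red ratio; MG132 control.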
* = called active by the depositor; ? = inconclusive; . = not tested or not shown; [ ] = another dose, or the depositor's remark. The list is not random: actives were taken first. Their share in the collection is about 8.3%. Unless noted, the call rests on the fitted dose curve; in most records, active means well fitted curve in the direction sought with a large enough effect; inconclusive means small, poorly fitted or top-dose-only effect, or another doubt; inactive means no such curve, though single readings can be large; an effect the other way counts as inactive or inconclusive.

SMILES | Giardia kill | RORg inh | MCF10A rerep | Gal4-VP16 FLuc | SW480 rerep | BCR signal inh
COc1cccc(NC(=O)CN(C)C(=O)Cn2c(=O)oc3ccccc32)c1 | -9 | . | -1% | . | 6% | 0%
CCOC(=O)c1cc(-c2ccc(OC)cc2)n[nH]1 | 5 | -8% | -2% | -25% | -13% | ?
COCCOC(=O)c1c(C)oc2ccc(NS(=O)(=O)c3ccc(C)cc3)cc12 | 9 | ? | 16µM* | 5% | -9% | -3%
N#Cc1ccc(-c2csc(NNC(=O)c3ccc(Br)cc3)n2)cc1 | -7 | 5µM* | ? | ? | 5.2µM* | 0%
CCc1ccccc1NC(=O)Nc1cc(F)ccc1F | 14 | -34% | -1% | ? | 29µM* | 2%
O=C(N/N=C/C=C/c1ccco1)/C(=C/c1ccccc1)NC(=O)c1ccccc1 | 8 | 13µM* | 6% | ? | -9% | 3%
C(=Cc1c[nH]c2ccccc12)c1nccc2ccccc12 | -23 | . | 1.6µM* | . | 6.5µM* | .
COCCN(CCOC)c1nc(C)nc2c1nc(-c1ccccc1)n2CCN1CCOCC1 | . | 1% | . | -13% | . | .
CCOC(=O)C1=C(c2ccccc2)NC(N)=NC1c1ccc(OCc2ccc(Cl)cc2)c(OC)c1 (stereo not drawn) | 2 | -1% | 18µM* | -18% | ? | 11%
Cc1ccc(CC(=O)Nc2nc3ccccc3[nH]2)cc1C | 6 | 3.2µM* | -5% | -27% | -2%[9.22 µM] | -10%
COc1ccc(-c2cc(C(=O)N3CCN(c4ccccc4)CC3)c3ccccc3n2)cc1 | -19 | 33% | 13µM* | -5% | 1.8µM* | -19%
CC(=O)NC(=S)Nc1ccc(NC(=S)NC(=O)c2cccs2)cc1 | 8 | -2% | 3% | -6% | -3% | 8%
O=C(Nc1nc2ccccc2[nH]1)C12CC3CC(CC(C3)C1)C2 | -7 | 6.3µM* | ? | 10µM* | 13% | ?
O=C(/C=C/c1ccco1)NC(=S)Nc1ccc(N2CCCC2)cc1 | -3 | 2µM* | 21µM* | 3.2µM* | ? | ?
C=C(C(=O)Nc1ccccc1)c1ccc(C)cc1 | -8 | . | -6% | . | 2% | 2%
CCOC(=O)N1CCN(C(=O)CCSc2ccccc2)CC1 | -17 | -3% | 1% | ? | -14% | 4%
CC(C)C[C@H](N)c1nnc(S(=O)(=O)Cc2cccc(F)c2)o1 | -7 | 6.3µM* | ? | ? | 17% | ?
Cc1cc(C)cc(-n2c(C)cc(/C=N/NC(=O)CN(c3c(C)cccc3C)S(C)(=O)=O)c2C)c1 | -4 | 13µM* | ? | -20% | 15% | 1%
CC(C)C[C@H](NC(=O)OC(C)(C)C)c1nnc(SCc2ccccc2)o1 | -1 | 13% | 430%[0.0737 µM] | 14% | 2.6µM* | 29%
Cc1ccc(C(C)C)c(OCc2nn(CC(=O)c3ccc(Cl)cc3)c3[n+]2CCCCC3)c1 | -8 | ? | ? | ? | ? | ?
CCCOc1c(Br)cc(C2C3=C(CCCC3=O)N(C)C3=C2C(=O)CCC3)cc1OC | 4 | 30% | -2% | 6% | ? | 0%
CC(=O)N1CCN(C(=O)COC(=O)c2oc3ccccc3c2C)CC1 | -22 | . | 15% | . | 1% | -3%
CCOC(=O)CN1NC2(CCC(C(C)(C)C)CC2)NC1=S (stereo not drawn) | 0 | 10µM* | 8% | ? | -2%[9.22 µM] | ?
COc1ccc(NC(=O)Nc2cccc3c2O[C@@H](CN(C)CC2CCCCC2)[C@@H](C)CN([C@H](C)CO)C3=O)cc1 | 16 | . | 5% | . | 21% | 0%
CC1=CC(=O)C(C(C)C)=C/C1=C(\c1cc(C(C)C)c(OP(=O)(O)O)cc1C)c1ccccc1C(=O)O | -1 | 1% | 21µM* | -1% | ? | ?
SMILES | Giardia kill | RORg inh | MCF10A rerep | Gal4-VP16 FLuc | SW480 rerep | BCR signal inh
Cn1c(SCC(=O)NCc2ccc(F)cc2)nc2ccccc21 | 5 | -26% | 3% | 2% | 0% | -7%
c1ccc(-c2ccc(OCCN3CCCC3)cc2)cc1 | . | 1% | . | -6% | . | .
COc1cccc(NC(=S)N2c3ccccc3CC2C)c1 (stereo not drawn) | 15 | 22µM* | 1% | ? | -5% | 11%
O=C1[C@@H]2[C@H]3[C@H](O)[C@H](O)C/C(=N/OCc4ccccc4)[C@H]3CC[C@H]2C(=O)N1c1ccc(F)cc1F | . | -5%[10 µM] | . | 3%[10 µM] | . | .
CCCc1cc2c(=O)c(-c3nc4ccccc4s3)c(COCC(=O)O)oc2cc1O | -2 | 11% | 23µM* | 8% | ? | 24%
CCc1ccc2c(c1)C1(NN=C(c3ccc(C)cc3)S1)C(=O)N2 (stereo not drawn) | 0 | 4µM* | 6.5µM* | 3.5µM* | ? | ?
Fc1cccc(NC(=S)N2CCCCC2)c1 | -19 | 13µM* | 1% | ? | 0% | 7%
O=C1c2ccccc2NC2(CCCC2)N1O | 7 | -2% | 14% | -1% | 15% | -25%
CC1=C(C)/C(=N\OS(=O)(=O)c2ccccc2)C=CC1=O | 11 | 2.5µM* | ? | 2.5µM* | 10µM* | ?
COc1ccc(-c2csc(N3C(=O)C4C5c6ccccc6C(c6ccccc65)[C@@H]4C3=O)n2)cc1 (stereo partly drawn) | 18 | -2% | 2% | -7% | 2% | 4%
Cn1c2ccccc2c(=O)c2ccc(F)cc21 | 3 | -22% | ? | -3% | 16µM* | 13%
COc1ccc(C(=O)Nn2c(SCC(=O)NC3CCCC3)nc3ccccc3c2=O)cc1 | -5 | ? | -3% | ? | -17% | ?
CC(=O)NCCC(=O)Nc1sc2c(c1-c1nc3ccccc3[nH]1)CCCC2 | 7 | -17% | 14% | 1% | -1%[9.22 µM] | 15%
CNC(=S)N1N=C(c2ccc(OC)cc2)CC1c1ccc(N(C)C)cc1 (stereo not drawn) | -4 | 13µM* | ? | ? | 6% | 3%
O=C(NCc1ccc(Cl)cc1)C(=O)NCC(c1ccco1)S(=O)(=O)c1cccs1 (stereo not drawn) | . | . | . | . | . | -10%
COc1ccc(-c2c(C)nc3c(-c4ccsc4)cnn3c2N)cc1 | 3 | -34% | ? | ? | 8% | -2%
Cc1ccc2nc(NNC(=O)c3ccc(S(=O)(=O)N4CCc5ccccc5C4)cc3)sc2c1 | 7 | -1% | 9.2µM* | -10% | ? | ?
Fc1ccc2[nH]c3c(N4CCN(c5ccccc5)CC4)ncnc3c2c1 | 4 | 4%[0.365 µM] | ? | . | 19% | ?
Cn1nnnc1NC(=O)c1ccccc1Cl | -15 | . | -3% | . | -2% | -8%

High-throughput results from PubChem BioAssay.
